Among the data in PubChem BioAssay AID651610 (Broad Institute, 2012) are inhibition values, retold here.

Screen size: about 360,000 compounds; about 3,900 (1.1%) were called active.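 Rule for the calls: active = mean replicate inhibition score of at least 50 and every replicate individually at or above 50; inconclusive = only one of the two criteria met; inactive = mean below 50 and not all replicates reaching 50.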 What follows is part of a selection rich in actives, with near analogues and random picks from the rest.

A short description of the assay: blockers of JRFL envelope-mediated fusion – HeLa-JRFL effector, CEM21 target cells, luciferase, primary screen (AID 651610).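 Note: 0% = plate neutral controls and 100% = maraviroc near 300 nM.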 The following applies: HeLa-JRFL Env/CEM21 cell fusion, hits give high values; at 16.7 µM unless noted.
`COc1ccc(CN(C)C[C@@H]2OCCCC[C@@H](C)Oc3ccc(NC(=O)Nc4ccc(C(F)(F)F)cc4)cc3C(=O)N([C@H](C)CO)C[C@H]2C)cc1`: the inhibition was 40.3% (inactive).

For the compound `C[C@@H]1CN([C@@H](C)CO)C(=O)Cc2cc(NS(=O)(=O)c3ccc(F)cc3)ccc2O[C@@H]1CN(C)S(=O)(=O)c1cccs1`, the inhibition is 2.26% (inactive).

On to `O=C(NC[C@H]1CC[C@@H]2[C@@H](CN2S(=O)(=O)c2ccccc2F)O1)C1CCCCC1`, for which the inhibition was 5.54% (inactive).

Take `C[C@H](O)C#Cc1ccc2c(c1)O[C@@H](CN(C)CC1CCCC1)[C@H](C)CN([C@@H](C)CO)S2(=O)=O`: the inhibition is -37.3% (inactive).

On to `CCC(=O)N1C[C@H](C)[C@H](OC)CN(C)C(=O)c2cc(NC(=O)Nc3cccc(F)c3)ccc2OC[C@@H]1C`, for which the inhibition is -5.04% (inactive).

For `C[C@@H]1CCCCO[C@H](CN(C)Cc2ccc(C(F)(F)F)cc2)[C@H](C)CN([C@H](C)CO)C(=O)c2cc(NC(=O)Nc3ccc(F)cc3)ccc2O1`, the inhibition was 9.27% (inactive).

Consider `O=C(C[C@H]1C[C@@H]2c3cc(NS(=O)(=O)c4ccc(F)cc4)ccc3O[C@@H]2[C@@H](CO)O1)NCc1cccc(F)c1`, for which the inhibition is 10.7% (inactive).

With `CCCCn1c(SCC(=O)NCCc2ccc(OC)c(OC)c2)nc2c1c(=O)n(C)c(=O)n2C`, the inhibition was 114% [at 12.3 µM] (active).

For `COc1ccc(S(=O)(=O)N(C)C[C@@H]2OCCCC[C@@H](C)Oc3ccc(NS(=O)(=O)c4ccccc4)cc3C(=O)N([C@@H](C)CO)C[C@H]2C)cc1`, the inhibition was -2.53% (inactive).

With `C[C@H]1CN([C@@H](C)CO)C(=O)c2cccc(NS(=O)(=O)c3ccc(F)cc3)c2O[C@@H]1CN(C)CC1CC1`, the inhibition is -1.23% (inactive).

As for `C[C@H]1CN([C@@H](C)CO)C(=O)c2cc(NC(=O)Nc3cccc4ccccc34)ccc2O[C@@H]1CN(C)C`, the inhibition is 3.97% (inactive).

`C[C@H](CO)N1C[C@H](C)[C@H](CN(C)CC2CCCCC2)OCCCC[C@H](C)Oc2ccc(NC(=O)c3ccncc3)cc2C1=O`: the inhibition is -17.1% (inactive).

On to `CCc1ccc(N(CC(=O)NCc2cccnc2)S(=O)(=O)c2ccccc2)cc1`, for which the inhibition was 10.5% [at 12.3 µM] (inactive).

For `C[C@H](CO)N1C[C@H](C)[C@H](CN(C)C(=O)Nc2ccc(C(F)(F)F)cc2)Oc2ccc(NS(=O)(=O)c3cn(C)cn3)cc2CC1=O`, the inhibition is 10.7% (inactive).

In the case of `COc1ccc(CN(C)C[C@@H]2OCCCC[C@@H](C)Oc3ccc(NC(=O)Nc4ccc(OC)cc4)cc3C(=O)N([C@@H](C)CO)C[C@@H]2C)cc1`, the inhibition is -18.5% (inactive).

Take `COC(=O)[C@H](CC(C)C)NS(=O)(=O)c1c(F)cccc1F`: the inhibition is -17.9% [at 12.3 µM] (inactive).

For the compound `C[C@@H]1CN([C@@H](C)CO)C(=O)c2cc(NC(=O)c3ccncc3)ccc2O[C@@H]1CN(C)Cc1ccncc1`, the inhibition is 85.6% (active).

Take `COc1ccc2c3c([nH]c2c1)[C@H](CO)N(C(=O)Nc1ccc(F)cc1)CC31CN(S(=O)(=O)c2cccc(F)c2)C1`: the inhibition is -38.9% (inactive).

On to `C[C@H](CO)N1C[C@H](C)[C@@H](CN(C)Cc2ccc3c(c2)OCO3)Oc2c(cccc2N(C)C)C1=O`, for which the inhibition is -26.8% (inactive).

Turning to `C[C@@H]1CCCCO[C@@H](CN(C)CC2CC2)[C@@H](C)CN([C@H](C)CO)C(=O)c2cc(NC(=O)C3CCCCC3)ccc2O1`, the inhibition was 19.6% (inactive).

Consider `C[C@@H]1CN([C@@H](C)CO)C(=O)c2cccc(NS(=O)(=O)c3ccc(Cl)cc3)c2O[C@@H]1CN(C)Cc1ccccc1`, for which the inhibition is -7.04% (inactive).

With `COCC(=O)Nc1ccc2c(c1)C(=O)N(C)[C@H]1CC[C@H](CC(=O)Nc3ccccc3)O[C@H]1CO2`, the inhibition is 12.1% (inactive).

Turning to `O=C(C[C@H]1CC[C@H]2[C@@H](COC[C@@H](O)CN2Cc2nccs2)O1)NCc1ccccc1Cl`, the inhibition is 6.96% (inactive).

Consider `O=C(C[C@@H]1C[C@@H]2c3cc(NS(=O)(=O)c4ccc(F)cc4)ccc3O[C@@H]2[C@H](CO)O1)NCc1ccccc1F`, for which the inhibition is 90.3% (active).

Turning to `O=C(N[C@H]1CC[C@@H](CCNS(=O)(=O)c2cccc(Cl)c2)O[C@@H]1CO)c1ccccc1`, the inhibition was 12.1% (inactive).

Consider `C[C@H]1CN([C@@H](C)CO)C(=O)c2ccccc2-c2ccccc2CO[C@H]1CN(C)S(=O)(=O)c1cccc(C#N)c1`, for which the inhibition was 56.8% (active).

Consider `Cc1noc(C)c1S(=O)(=O)Nc1ccc2c(c1)CC(=O)N([C@@H](C)CO)C[C@H](C)[C@@H](CN(C)S(=O)(=O)c1cn(C)cn1)O2`, for which the inhibition is -11.7% (inactive).

For `C[C@H](CO)N1C[C@H](C)[C@H](CN(C)S(=O)(=O)c2cccs2)Oc2ccc(NS(=O)(=O)c3ccc(Cl)cc3)cc2CC1=O`, the inhibition is 55.2% (active).

As for `CC(C)NC(=O)N(C)C[C@H]1Oc2ncc(-c3cccc(C#N)c3)cc2C(=O)N([C@@H](C)CO)C[C@H]1C`, the inhibition is 8.57% (inactive).

For `CO[C@@H]1CN(C)C(=O)c2ccc(NC(=O)c3ccc(F)cc3)cc2OC[C@H](C)N(C)C[C@H]1C`, the inhibition is 9.99% (inactive).

In the case of `C/C(=N/NC(=O)c1ccncc1)c1ccc2c(c1)OCO2`, the inhibition was -13.1% [at 12.3 µM] (inactive).

As for `C/C=C/c1ccccc1[C@H]1[C@@H](C#N)N(C(=O)Cc2ccccn2)[C@@H]1CO`, the inhibition was -20.6% (inactive).

On to `C[C@H]1CN([C@@H](C)CO)S(=O)(=O)c2ccc(C#CC3CCCC3)cc2O[C@@H]1CN(C)C(=O)c1cccc(F)c1`, for which the inhibition was 33.9% (inactive).

For `C[C@@H]1CN([C@H](C)CO)C(=O)c2cccc(N(C)C)c2O[C@H]1CN(C)S(=O)(=O)c1cn(C)cn1`, the inhibition is -2.57% (inactive).

As to `Cc1ccc(NC(=O)c2nc[nH]c2C(=O)N[C@@H](CCCCNC(=O)OC(C)(C)C)C(=O)OC(C)(C)C)cc1`, the inhibition is 32.1% [at 12.3 µM] (inactive).

On to `COc1ccccc1NC(=O)CSc1nnc(-c2ccoc2C)n1CCc1ccccc1`, for which the inhibition is 62.4% [at 12.3 µM] (active).

Consider `C[C@@H]1CCCCO[C@H](CN(C)Cc2ccc3c(c2)OCO3)[C@@H](C)CN([C@H](C)CO)C(=O)c2cc(N(C)C)ccc2O1`, for which the inhibition was -11.2% (inactive).

A word on the inhibition: it is the change of the read-out against control, counted positive when it falls.
